# PubChem BioAssay (NCATS)
# Inconclusive results are not listed. A call without a number means that no potency is given here. The source made the active and inactive calls. Calls come from the whole dose curve; as a rule, active = well fitted inhibition curve with a large enough effect; inconclusive = small, poorly fitted or top-dose-only effect; inactive = flat fitted curve, though single readings scatter.
# Target: Calcium and integrin-binding protein 1 (Homo sapiens) (UniProt Q99828)
# Experiment: Primary qHTS for Identification of Calcium Integrin Binding Protein 1 (CIB1) Competitor (AID 1508620);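 note: GST tagged CIB1 binding a fluorescein labelled alphaIIb integrin peptide tracer; top concentration of the series differs between compounds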
# Conditions: CIB1-GST / FITC-alphaIIb peptide fluorescence polarization; series mostly up to 114 µM
# How it was run: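 Fluorescence polarization competition: CIB1-GST (1 uM final) preincubated with compound 15 min at room temperature, then FITC-labeled alphaIIb peptide (100 nM final) added for another 15 min. Polarization read at Ex 480/Em 540.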
# Sequence of Calcium and integrin-binding protein 1 (Homo sapiens) (Q99828 whole entry, looked up): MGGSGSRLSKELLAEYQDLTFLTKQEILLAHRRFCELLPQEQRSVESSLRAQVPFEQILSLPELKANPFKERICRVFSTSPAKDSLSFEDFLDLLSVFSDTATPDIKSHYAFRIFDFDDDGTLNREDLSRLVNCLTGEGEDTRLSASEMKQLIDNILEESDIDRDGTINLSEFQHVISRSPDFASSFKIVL
row,SMILES,Potency
1,Cc1nnc(-c2cnn(C)c2)n1CCCn1ccnc1,inactive
2,COc1ccccc1-c1csc2ncnc(Sc3nnnn3C)c12,inactive
3,Cc1nc(-c2ccccc2)oc1-c1ccc2ncnc(NCc3ncc[nH]3)c2c1,inactive
4,O=C(OCC#CCSc1nnc(-c2ccc3ccccc3c2)o1)c1ccc(F)cc1,inactive
5,Cc1nc2ccccn2c1P(=O)(c1ccccc1)c1ccccc1,inactive
6,O=c1[nH]c2ccc(S(=O)(=O)N3CCN(S(=O)(=O)c4c(F)cccc4F)CC3)cc2[nH]c1=O,inactive
7,Oc1ccc(CCc2ccccc2F)c2cccnc12,inactive
8,OCc1ccnc(NC(=S)N2CCN(c3cccc(C(F)(F)F)c3)CC2)c1,inactive
9,Nc1ccccc1OCCn1c(CCNC(=O)C2CCCCC2)nc2ccccc21,inactive
10,O=C(Nc1ccc2sccc2c1)Nc1nnc(-c2cccnc2)s1,inactive
11,O=C1c2ccccc2NC(c2ccc(-c3ccc(F)cc3)o2)N1O (stereo not given),inactive
12,Cc1ccccc1C(=O)n1ccc2cc(-c3nc(NC(=O)Cc4ccc5c(c4)OCO5)sc3C)ccc21,inactive
13,Cc1cc(N[S+](=O)([O-])c2ccc(NC(=O)Cc3ccc4c(c3)OCCO4)cc2)no1,inactive
14,FC(F)(F)c1cccc(-c2ccc(CNc3nc(-c4ccccc4C(F)(F)F)nc4ccccc34)cc2)c1,inactive
15,CC(=O)Nc1ccccc1OC1=N[S+](=O)([O-])c2ccccc21,inactive
16,Nc1ccccc1S(=O)(=O)Nc1cccc2cccnc12,inactive
17,COc1ccc(S(=O)(=O)Nc2ccc(C)c(C)c2)cc1,inactive
18,Cc1noc(C)c1-c1ccc2ncnc(NCC3CCCCN3C)c2c1 (stereo not given),inactive
19,COc1ccc(C2c3ccc4ccccc4c3Oc3ncn(CCN4CCOCC4)c(=N)c32)cc1OC (stereo not given),inactive
20,C[C@@H]1CN(S(=O)(=O)c2c(F)cccc2F)CCN1S(=O)(=O)c1ccc2c(c1)OCCO2,inactive

row,SMILES,Potency
1,Cc1cc(C)nc(NC(=S)N2CCN(c3nc(C)cnc3C)CC2)c1,inactive
2,CC(=O)Nc1sc2c(c1-c1cc3ccccc3o1)CCNC2,inactive
3,Cc1ccc(-c2csc3ncnc(Sc4nnnn4C)c23)cc1,inactive
4,CC(C)(C)OC(=O)N1CCC(c2ccc(NCc3ccc(-c4ccc(C#N)cc4)o3)cc2)CC1,inactive
5,Cn1nnnc1Sc1ncnc2scc(-c3ccc(Cl)cc3)c12,inactive
6,CC(=O)c1ccc(-c2csc(N3CCC(C(N)=O)CC3)n2)cc1,inactive
7,Cc1ccnc(NC(=S)N2CCN(c3ccc(Br)cc3)CC2)c1,inactive
8,Cc1ccc(OCCn2c(CCNC(=O)c3ccncc3)nc3ccccc32)cc1,inactive
9,Cc1cnc(-c2ccccc2C(C)C)nc1NCc1ccc(-c2cccc(S(N)(=O)=O)c2)cc1,inactive
10,CC(C)(C)OC(=O)N1CCN(c2cnc(NCc3ccc(-c4ccc(C#N)cc4)o3)cn2)CC1,inactive
11,Cc1cc(NS(=O)(=O)c2ccc(NC(=O)Cc3ccccc3)cc2)no1,inactive
12,Cc1cccc(C(=O)NC2CCN(C#N)CC2)c1,inactive
13,CCOc1ccc(CCNC(=O)c2cc3sccc3n2Cc2cccc(C)c2)cc1OCC,inactive
14,COc1cccc(CNc2ccc(S(=O)(=O)Nc3ccc(-c4ccccc4)cc3)cc2)c1O,inactive
15,Cc1ccc2nc3sc(C(=O)Nc4ccc(F)cc4)cc3cc2c1,inactive
16,CC(=O)Nc1oc(-c2cccc3ccccc23)nc1C#N,inactive
17,Oc1cccc2cc(CNc3ccccc3F)cnc12,inactive
18,CC(=O)NC(c1ccco1)c1cc(Cl)c2ccc(Cl)nc2c1O (stereo not given),inactive
19,Fc1ccc(-c2c(P(=S)(c3ccccc3)c3ccccc3)n3ccccc3[n+]2C/C=C/c2ccccc2)cc1,inactive
20,COc1ccccc1-n1cnc2cc(C(=O)N3CCCCC3)ccc21,inactive
